In paper PMC10812921, “Transcriptional Coactivator BOB1 (OBF1, OCA-B) Modulates the Specificity of DNA Recognition by the POU-Domain Factors OCT1 and OCT2 in a Monomeric Configuration”:

Biological target: T1, POU2 (OCT2 POU domain) (human, UniProt P09086 175-386)
T1 sequence: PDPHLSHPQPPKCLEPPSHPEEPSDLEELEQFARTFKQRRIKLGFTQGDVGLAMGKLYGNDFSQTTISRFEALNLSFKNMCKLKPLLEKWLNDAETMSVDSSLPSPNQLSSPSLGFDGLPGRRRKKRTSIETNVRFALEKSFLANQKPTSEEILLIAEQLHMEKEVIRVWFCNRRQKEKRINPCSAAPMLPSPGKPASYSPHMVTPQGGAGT
Assay: EMSA-SELEX-seq; no BOB1; 20 mM Tris-HCl pH 7.6, 140 mM NaCl, 10% glycerol, 0.5 mM EDTA, 0.05% Triton X-100, 0.1 mg/mL BSA, 0.1 mg/mL poly(dI-dC), 5 mM DTT, room temperature, 20 min; high values mean tight binding
Settings: protein: recombinant; dsDNA, one strand shown
How it was run: (§1)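 Binding preference is the percentage of sequenced 8-mers matching a motif pattern. Tagged POU-domain proteins expressed in E. coli BL21 were purified under denaturing conditions and renatured. For binding, 30 ng protein met 300 ng of a PCR-amplified double-stranded random 35-nt library, with or without 28 ng coactivator protein, in 20 μL Tris–HCl pH 7.6 binding buffer for 20 min at RT. Complex bands were cut from native 6% PAGE, eluted and PCR-amplified over four rounds, then Illumina-sequenced.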

| Sequence | binding signal |
| --- | --- |
| AGCACAAC | 0.0132 % of ANNNNAAN 8-mers |
| ACCCCAAG | 0.0115 % of ANNNNAAN 8-mers |
| AACGCAAC | 0.0201 % of ANNNNAAN 8-mers |
| ACGTTAAT | 0.163 % of ANNNNAAN 8-mers |
| AGCAAAAA | 0.0604 % of ANNNNAAN 8-mers |
| ACAGCAAC | 0.0155 % of ANNNNAAN 8-mers |
| ATTTAAAG | 0.185 % of ANNNNAAN 8-mers |
| ACCGAAAC | 0.0132 % of ANNNNAAN 8-mers |
| AGACGAAC | 0.0236 % of ANNNNAAN 8-mers |
| AGTTTAAG | 0.0656 % of ANNNNAAN 8-mers |
| ACCGCAAG | 0.0127 % of ANNNNAAN 8-mers |
| ACTGCAAC | 0.0155 % of ANNNNAAN 8-mers |
| ACCACAAG | 0.0178 % of ANNNNAAN 8-mers |
| ACCTCAAG | 0.0127 % of ANNNNAAN 8-mers |
| AGAAGAAC | 0.0288 % of ANNNNAAN 8-mers |
| ACACCAAC | 0.0127 % of ANNNNAAN 8-mers |
| AGACAAAT | 0.0748 % of ANNNNAAN 8-mers |
| AGCTCAAC | 0.0132 % of ANNNNAAN 8-mers |

| Sequence | binding signal |
| --- | --- |
| AAGGAAAC | 0.0403 % of ANNNNAAN 8-mers |
| ACCACAAC | 0.0132 % of ANNNNAAN 8-mers |
| AGGGTAAT | 0.279 % of ANNNNAAN 8-mers |
| ACAAGAAT | 0.0518 % of ANNNNAAN 8-mers |
| ACATCAAT | 0.057 % of ANNNNAAN 8-mers |
| ACGCCAAC | 0.0115 % of ANNNNAAN 8-mers |
| ACGAAAAT | 0.0949 % of ANNNNAAN 8-mers |
| ACCCTAAC | 0.0121 % of ANNNNAAN 8-mers |
| ACCGGAAG | 0.0127 % of ANNNNAAN 8-mers |
| AACCCAAG | 0.015 % of ANNNNAAN 8-mers |
| ACGCCAAG | 0.0167 % of ANNNNAAN 8-mers |
| ACGACAAG | 0.023 % of ANNNNAAN 8-mers |
| ACCCGAAC | 0.0109 % of ANNNNAAN 8-mers |
| AGGACAAT | 0.0345 % of ANNNNAAN 8-mers |
| ACCTCAAA | 0.0155 % of ANNNNAAN 8-mers |
| ACTGTAAA | 0.042 % of ANNNNAAN 8-mers |
| AAATAAAT | 0.275 % of ANNNNAAN 8-mers |

Biological target: POU1 (OCT1 POU domain);BOB1 (OBF1, OCA-B) (human;human, UniProt P14859;Q16633 260-458;1-256, |)
Assay: EMSA-SELEX-seq; with BOB1 (ternary complex band); 20 mM Tris-HCl pH 7.6, 140 mM NaCl, 10% glycerol, 0.5 mM EDTA, 0.05% Triton X-100, 0.1 mg/mL BSA, 0.1 mg/mL poly(dI-dC), 5 mM DTT, room temperature, 20 min; high values mean tight binding
Settings: protein: recombinant;recombinant; copies: 1;1; dsDNA, one strand shown
How it was run: as §1

| Sequence | binding signal |
| --- | --- |
| ACCCCAAG | 0.0105 % of ANNNNAAN 8-mers |
| ACGTTAAT | 0.073 % of ANNNNAAN 8-mers |
| AGCAAAAA | 0.11 % of ANNNNAAN 8-mers |
| ACAGCAAC | 0.014 % of ANNNNAAN 8-mers |
| ATTTAAAG | 0.152 % of ANNNNAAN 8-mers |
| ACCGAAAC | 0.0125 % of ANNNNAAN 8-mers |
| AGACGAAC | 0.0137 % of ANNNNAAN 8-mers |
| AGTTTAAG | 0.0519 % of ANNNNAAN 8-mers |
| ACCGCAAG | 0.0176 % of ANNNNAAN 8-mers |
| AGCCCAAC | 0.0105 % of ANNNNAAN 8-mers |
| ACTGCAAC | 0.0199 % of ANNNNAAN 8-mers |
| ACCACAAG | 0.0113 % of ANNNNAAN 8-mers |
| ACCTCAAC | 0.0129 % of ANNNNAAN 8-mers |
| ACCTCAAG | 0.0156 % of ANNNNAAN 8-mers |
| AGAAGAAC | 0.0176 % of ANNNNAAN 8-mers |
| ACACCAAC | 0.0113 % of ANNNNAAN 8-mers |

| Sequence | binding signal |
| --- | --- |
| AGACAAAT | 0.187 % of ANNNNAAN 8-mers |
| AGCTCAAC | 0.0101 % of ANNNNAAN 8-mers |
| AAGGAAAC | 0.0511 % of ANNNNAAN 8-mers |
| AGGGTAAT | 0.12 % of ANNNNAAN 8-mers |
| ACAAGAAT | 0.0437 % of ANNNNAAN 8-mers |
| ACATCAAT | 0.0367 % of ANNNNAAN 8-mers |
| ACGCCAAC | 0.0121 % of ANNNNAAN 8-mers |
| ACGAAAAT | 0.139 % of ANNNNAAN 8-mers |
| AACCCAAG | 0.0144 % of ANNNNAAN 8-mers |
| ACCCAAAC | 0.0164 % of ANNNNAAN 8-mers |
| ACGACAAG | 0.0215 % of ANNNNAAN 8-mers |
| AGGACAAT | 0.0496 % of ANNNNAAN 8-mers |
| ACCTCAAA | 0.0191 % of ANNNNAAN 8-mers |
| ACTGTAAA | 0.0406 % of ANNNNAAN 8-mers |
| AAATAAAT | 0.232 % of ANNNNAAN 8-mers |

Biological target: T2, POU2 (OCT2 POU domain);BOB1 (OBF1, OCA-B) (human;human, UniProt P09086;Q16633 175-386;1-256, |)
T2 sequence 1: T1 sequence
T2 sequence 2: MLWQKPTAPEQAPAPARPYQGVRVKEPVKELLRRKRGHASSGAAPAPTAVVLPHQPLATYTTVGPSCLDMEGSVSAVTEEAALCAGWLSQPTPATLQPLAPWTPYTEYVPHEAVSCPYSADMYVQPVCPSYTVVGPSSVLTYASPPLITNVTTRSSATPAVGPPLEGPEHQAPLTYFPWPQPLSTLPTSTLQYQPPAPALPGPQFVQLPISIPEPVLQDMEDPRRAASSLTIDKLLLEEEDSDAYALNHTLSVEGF
Assay: as above
Settings: protein: recombinant;recombinant; copies: 1;1; dsDNA, one strand shown
How it was run: as §1

| Sequence | binding signal |
| --- | --- |
| AGCACAAC | 0.0124 % of ANNNNAAN 8-mers |
| AACGCAAC | 0.0182 % of ANNNNAAN 8-mers |
| ACGTTAAT | 0.102 % of ANNNNAAN 8-mers |
| AGCAAAAA | 0.0644 % of ANNNNAAN 8-mers |
| ATTTAAAG | 0.0759 % of ANNNNAAN 8-mers |
| AGACGAAC | 0.0182 % of ANNNNAAN 8-mers |
| AGTTTAAG | 0.0504 % of ANNNNAAN 8-mers |
| AGCCCAAC | 0.0124 % of ANNNNAAN 8-mers |
| ACCTCAAC | 0.0107 % of ANNNNAAN 8-mers |
| AGAAGAAC | 0.0256 % of ANNNNAAN 8-mers |
| ACACCAAC | 0.0107 % of ANNNNAAN 8-mers |
| AGACAAAT | 0.105 % of ANNNNAAN 8-mers |
| ACCGCAAC | 0.0157 % of ANNNNAAN 8-mers |
| AGCTCAAC | 0.0231 % of ANNNNAAN 8-mers |
| AAGGAAAC | 0.038 % of ANNNNAAN 8-mers |
| AACCTAAC | 0.0132 % of ANNNNAAN 8-mers |
| AGGGTAAT | 0.129 % of ANNNNAAN 8-mers |
| ACAAGAAT | 0.0512 % of ANNNNAAN 8-mers |
| ACATCAAT | 0.0338 % of ANNNNAAN 8-mers |
| ACGAAAAT | 0.0834 % of ANNNNAAN 8-mers |
| ACCCTAAC | 0.0157 % of ANNNNAAN 8-mers |
| ACCGGAAG | 0.0124 % of ANNNNAAN 8-mers |
| ACCCAAAC | 0.0107 % of ANNNNAAN 8-mers |
| ACGCCAAG | 0.014 % of ANNNNAAN 8-mers |
| ACGACAAG | 0.0231 % of ANNNNAAN 8-mers |
| ACCCGAAC | 0.0132 % of ANNNNAAN 8-mers |
| AGGACAAT | 0.0421 % of ANNNNAAN 8-mers |
| ACCTCAAA | 0.0256 % of ANNNNAAN 8-mers |
| ACTGTAAA | 0.0388 % of ANNNNAAN 8-mers |
| AAATAAAT | 0.22 % of ANNNNAAN 8-mers |
